Laboratory results taken from PubChem BioAssay (Tox21).
Records with an inconclusive call do not appear. Active and inactive are the calls of the source. Calls follow the shape of the dose curve; as a rule, active = well fitted inhibition curve with a large enough effect in the repeat runs; inconclusive = weak or mixed curves, or effect the other way; inactive = no such curve, though single readings can be large or run the other way.

target: Nuclear receptor ROR-gamma (Homo sapiens) (UniProt P51449); assay: qHTS assay to identify small molecule antagonists of the retinoid-related orphan receptor gamma (ROR-gamma) signaling pathway (AID 1159521; also: nearly all actives have a fitted effect of over 50% in size; as to activity change, negative = inhibition: top concentration of the series differs between compounds); settings: Tet-on RORgamma CHO cells, RORE-luciferase, 16 h; series mostly up to 92.4 µM; activity change, negative = inhibition: at the top concentration
Text: U.S. Tox21 Program National Center for Advancing Translational Sciences [NCATS] NIH Chemical Genomics Center [NCGC] U.S. Environmental Protection Agency [EPA] National Institutes of Environmental Health Sciences [NIEHS] National Toxicology Program [NTP] U.S. Food and Drug Administration [FDA] Tox21 Assay Overview: Nuclear steroid hormone receptors are involved in many biological processes including inflammatory responses, cell proliferation, and apoptosis. Environmental factors or compounds disrupting these nuclear receptor pathways and gene expression may promote susceptibility to immunotoxicants and autoimmune diseases. One important group of these expression factors are the retinoid-related orphan receptors. To assess compounds that may interfere with the retinoid-related orphan receptor gamma (ROR-gamma) transcription factor, a cell-based luciferase assay was used. The CHO cell-based assay utilizes a TET-inducible ROR expression factor and ROR response element-LUC reporter gene. Reporter gene activity was induced using Doxycycline Hyclate and measured after 16 hr incubation. Tet-on ROR gamma CHO cells were used to screen against the Tox21 10K compound library for ROR gamma antagonists by quantification of decreased reporter gene activity in terms of decreased luminescence.
Tox21 Assay Protocol Summary: Tet-on ROR gamma CHO cells were dispensed at 1,000 cells in 4 uL of culture medium per well into white wall/solid bottom 1536-well plates using a Multidrop Combi (Thermo Scientific, Waltham, MA) dispenser. Following incubation at 37 C and 5% CO2 for 4 hr, 23 nL of compounds dissolved in DMSO, positive controls or DMSO only were transferred by a Pintool station (Kalypsys, San Diego, CA) and after 2 hr incubation at 37 C, one ul of 1 uM (final concentration) of Doxycycline Hyclate was added to all the wells by using a Flying Reagent Dispenser (FRD) (Aurora Discovery, San Diego, CA). After 16 hr incubation at 37 C and 5% CO2, 5 uL of ONE-Glo reagent (Promega Corporation, Madison, WI) was added to each assay plate using FRD. After 30 min incubation at room temperature, luminescence was quantified on a ViewLux plate reader (Perkin Elmer, Waltham, MA).
% is scaled to controls: 0 for no effect and ±100 for the full control effect; potency is read from the fitted curve at half-maximal effect.

Compound | activity change, negative = inhibition | Potency
O=c1[nH]ncc2ccccc12 | 46.1% (inactive) | 
CCOC(=O)c1ccccc1C(=C1C=C(Br)C(=O)C(Br)=C1)c1cc(Br)c(O)c(Br)c1 |  | 22.9 µM (active)
CCOC(=O)c1ccc(I)cc1 | 1.77% (inactive) | 
C(=C\c1ccccc1)/c1ccccc1 | 32.5% (inactive) | 
CC(=O)N/N=C/c1ccc([N+](=O)[O-])o1 | -13.3% [at 42.5 µM] (inactive) | 
COc1ncnc(NS(=O)(=O)c2ccc(N)cc2)c1OC | 3.12% [at 42.5 µM] (inactive) | 
OCCOCC#CCOCCO | -4.03% (inactive) | 
O=C(CCCN1CC=C(n2c(=O)[nH]c3ccccc32)CC1)c1ccc(F)cc1 | -2.73% [at 42.5 µM] (inactive) | 
O=C(O)CCC(=O)C(=O)O | -6.99% (inactive) | 
CC(=O)OCC[N+](C)(C)C | 42.9% [at 42.5 µM] (inactive) | 
CCOc1ccccc1O[C@H](c1ccccc1)[C@H]1CNCCO1 | 2.8% [at 42.5 µM] (inactive) | 
CCC1NC(=O)c2cc(S(N)(=O)=O)c(Cl)cc2N1 (stereo not given) | -8.44% [at 42.5 µM] (inactive) | 
Brc1cc2ccccc2c2ccccc12 |  | 21.8 µM (active)
O=C(O)C[C@H](NC(=O)OCc1ccccc1)C(=O)O | -30.2% (inactive) | 
CCOC(C)=O | -2.7% (inactive) | 
O=C=Nc1cccc(C(F)(F)F)c1 | -31.1% (inactive) | 
CCCCCCCCCI | -18.1% (inactive) | 
C=C1C[C@@]23CC[C@H]4[C@@](C)(CCC[C@@]4(C)C(=O)O[C@@H]4O[C@H](CO)[C@@H](O)[C@H](O)[C@H]4O)[C@@H]2CC[C@]1(O[C@@H]1O[C@H](CO)[C@@H](O)[C@H](O[C@@H]2O[C@H](CO)[C@@H](O)[C@H](O)[C@H]2O)[C@H]1O[C@@H]1O[C@H](CO)[C@@H](O)[C@H](O)[C@H]1O)C3 | 5.54% (inactive) | 
CC(C)=CCC/C(C)=C/CC/C(C)=C/CCC(=O)OC/C=C(\C)CCC=C(C)C | 0% [at 42.5 µM] (inactive) | 
C=CC(=O)[O-].C=CC(=O)[O-].[Zn+2] | 24.3% (inactive) | 

Compound | activity change, negative = inhibition | Potency
O=C(O)CCCCCCCCCCCBr | 46% (inactive) | 
CO/N=C(/C(=O)N[C@@H]1C(=O)N2C(C(=O)O)=C(COC(N)=O)CS[C@H]12)c1ccco1 | 19.9% (inactive) | 
CC1=C(CC=O)C(C)(C)CCC1 | -23.5% (inactive) | 
Oc1cc2c(cc1O)[C@H]1c3ccc(O)c(O)c3OC[C@@]1(O)C2 |  | 13.9 µM (active)
Oc1cccc(Nc2ccccc2)c1 | -8.08% (inactive) | 
CCCCCCCCC(CCCCCC)C(=O)O (stereo not given) | -1.69% (inactive) | 
c1csc(SSc2cccs2)c1 |  | 24.3 µM (active)
Cc1[nH]cnc1CN1CCc2c(c3ccccc3n2C)C1=O | -25.3% [at 42.5 µM] (inactive) | 
c1ccc2c(c1)CCc1ccccc1N2 |  | inactive
Clc1cc(Cl)nc(Cl)n1 | 0.796% (inactive) | 
CN1CCCN=C1COC(=O)C(O)(c1ccccc1)C1CCCCC1 (stereo not given) | 11% [at 42.5 µM] (inactive) | 
OC(CCN1CCCC1)(c1ccccc1)C1CCCCC1 (stereo not given) | 0.809% [at 42.5 µM] (inactive) | 
CCCCCC[C@@H](O)C/C=C\CCCCCCCC(=O)OCC(O)CO (stereo not given in full) | -9.72% (inactive) | 
CCCCCCCC/C=C\CCCCCCCCCCCC(=O)O | 23.7% (inactive) | 
Cc1cc(O)c(C)c(C)c1O | -12.4% [at 42.5 µM] (inactive) | 
CCOC(=O)c1ccc(OCCN2C[C@H](O)[C@@H](O)[C@H](O)[C@H]2CO)cc1 | 16.1% [at 42.5 µM] (inactive) | 
CCC(C)(C)OC | 7.89% (inactive) | 
COC(=O)CS | 97.9% (inactive) | 
O=c1cc(-c2ccccc2)oc2ccc3ccccc3c12 | -86.7% (inactive) | 
CCCCOc1ccc(OCCCN2CCOCC2)cc1 | -5.4% [at 42.5 µM] (inactive) | 
